High-throughput results: PubChem BioAssay, Johns Hopkins Ion Channel Center
KCNQ2 pot = potentiators of rat KCNQ2 potassium channel | Potassium voltage-gated channel subfamily KQT member 2 (Rattus norvegicus), O88943 | CHO-K1 KCNQ2, FluxOR thallium flux fluorescence; hits give high values | B-score at 10 µM | 0.54% of 310,000 active | AID 2239, 2010;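 active = fluorescence ratio B-score at least 3 SD of library B-scores, with initial fluorescence B-score within 3 of them, cut at about 5.3 in these data; same plate scores as AID 2156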;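 note: B-score of peak minus minimum over baseline fluorescence ratio after K+ and Tl+ stimulus; positive B-score means potentiation of KCNQ2 with more thallium influx and brighter signal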
KCNQ2 block = rat KCNQ2 potassium channel inhibitors, primary screen, cell-based, CHO-K1, FluxOR thallium flux, B-score. Potassium voltage-gated channel subfamily KQT member 2 (Rattus norvegicus), O88943. 20 min; hits give low values. B-score at 10 µM. 1.1% of 310,000 active;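 active = fluorescence ratio B-score at most minus 3 library SDs, with starting brightness B-score within 2 library SDs, cut at about -5.5 in these data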
KCNQ2 inh conf = rat KCNQ2 potassium channel inhibitors, confirmation, cell-based, thallium flux | KCNQ2-expressing cells, inhibition; hits give low values | 57% of 1,000 active | activity change, negative = inhibition, % at 10 µM | shares compounds with KCNQ2 block;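 note: 0% = vehicle wells and values are ratio percent relative to vehicle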
KCNQ1 spec = human KCNQ1 channel inhibition, counter-screen for KCNQ2 inhibitor project, cell-based, FluxOR thallium flux; 15% of 1,000 active; KCNQ1-expressing cells, FluxOR thallium flux fluorescence; hits give low values; activity change, negative = inhibition, % at 10 µM; shares compounds with KCNQ2 block; AID 493026, 2011;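 active = activity change at least 3 SD of negative controls below their mean in both duplicate wells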;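 note: CHO cells stably transfected with KCNQ1 and depolarized by potassium stimulus; peak minus minimum fluorescence over baseline after thallium addition; 0% = vehicle negative control and -100% = blank without thallium stimulus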
CHO Tl ctr = thallium flux change in parental CHO cells, counter-screen for KCNQ2 inhibitor project; shares compounds with KCNQ2 block; hits give low values; activity change, % at 10 µM; 14% of 1,000 active; AID 493029, 2011;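 note: 0% = vehicle negative controls with stimulus buffer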
KCNQ2 patch conf = rat KCNQ2 channel inhibitors, confirmation, cell-based, automated patch clamp, single concentration; KCNQ2-expressing cells, automated patch clamp current; AID 588531, 2011; 49% of 550 active; shares compounds with KCNQ2 block; calls only at 10 µM
Starred values were filed as active, the others as inactive; i = inactive; · = not tested or not shown; + = active, no number. In the library only some 1.6% were active in any assay of this set; here they are far more common. Unless noted, the rule behind the calls is not given here.

SMILES | KCNQ2 pot | KCNQ2 block | KCNQ2 inh conf | KCNQ1 spec | CHO Tl ctr | others
CSCC(C)N1CCC(N2CCC(C(=O)NCc3ccccn3)CC2)CC1 (stereo not given) | · | i | · | · | ·
COc1ccc(/C=N\NC(=O)c2cc(O)c(O)c(O)c2)cc1COc1ccc(C(=O)OCC(C)C)cc1 | · | i | · | · | ·
O=C(CN(C(=O)CCC(=O)Nc1nccs1)c1ccc(F)cc1)NCc1ccccc1 | 0.8 | i | · | · | ·
CCN(CC)C(=O)c1cc2c(=O)c3cc(Cl)ccc3oc2nc1C | -7.4 | -7.4* | -28%* | i | i | KCNQ2 patch conf=+
COc1ccc(C2CC(=O)c3c(O)cc(O)cc3O2)c(CC=C(C)C)c1OC (stereo not given) | -13 | -13* | -34%* | i | i | KCNQ2 patch conf=+
O=C(NCC(c1cccs1)N1CCOCC1)c1ccc(Cl)s1 (stereo not given) | -9.7 | -9.7* | i | i | i
O=C(NNC(=O)c1sccc1-n1cccc1)Nc1ccc(F)cc1 | 0.77 | i | · | · | ·
Cc1ccc(C(C)(C)C)c(OCCCn2ccnc2)c1 | · | i | · | · | ·
COc1ccc(Cn2c(/C=C/c3ccccc3)nc3ccccc32)cc1 | · | i | · | · | ·
Cc1ccc(NC(=O)COc2cccc(C)c2C)cc1S(=O)(=O)N1CCCCCC1 | -8.8 | -8.8* | -36%* | -32%* | -24%* | KCNQ2 patch conf=i
COc1ccccc1-n1c(=S)sc2c(=O)n(Cc3ccco3)c(SC)nc21 | -6.9 | -6.9* | · | · | ·
CN1CCN(CCCN2c3ccccc3Sc3ccc(C(F)(F)F)cc32)CC1 | -8.1 | -8.1* | -34%* | i | i | KCNQ2 patch conf=i
Cc1ccc(S(=O)(=O)n2nc(-c3ccco3)nc2N)cc1 | · | i | · | · | ·
COC(=O)c1ccc(C(=O)OC)c(NC(=O)COC(=O)CC2CC3CCC2C3)c1 (stereo not given) | -11 | -11* | i | i | i
C=CCn1c(O)c(N=NC(=S)Nc2ccc(OC)cc2)c2ccccc21 | 4 | i | · | · | ·
CN(C)c1cc(N/N=C/c2ccc(Cl)cc2)nc(N(C)C)n1 | -8.6 | -8.6* | i | i | i
CN(C)S(=O)(=O)c1cccc(C(=O)Nc2ccccc2N2CCCCC2)c1 | · | i | · | · | ·
CCOC(=O)C1C(=O)C=C(c2cccs2)CC1c1ccccc1 (stereo not given) | · | i | · | · | ·
COc1ccc(CCNC2CC(=O)N(C3CCCCC3)C2=O)cc1OC (stereo not given) | · | i | · | · | ·
CCN(Cc1ccccc1)C(=O)CCc1nnc(CCCc2ccccc2)o1 | -10 | -10* | -26%* | i | i | KCNQ2 patch conf=+
CCOc1ccc(N2C(=O)CC(NC3CCN(C(=O)c4ccc(F)cc4)CC3)C2=O)cc1 (stereo not given) | · | i | · | · | ·
Cc1ccc(S(=O)(=O)N(C)c2c(C)ccc(S(=O)(=O)N3CCN(C)CC3)c2C)cc1 | · | i | · | · | ·
Cc1cc2ccccc2n1CCNC(=O)Cc1ccccc1 | · | i | · | · | ·
CCN(Cc1ccccc1)C(c1cccs1)c1nnnn1C1CCCCC1 (stereo not given) | -10 | -10* | -34%* | i | i | KCNQ2 patch conf=i
COc1ccc(-c2cc(C)no2)cc1S(=O)(=O)NCc1ccc(OC(C)C)cc1 | 0.49 | i | · | · | ·
SMILES | KCNQ2 pot | KCNQ2 block | KCNQ2 inh conf | KCNQ1 spec | CHO Tl ctr | others
CC1(c2ccc(Cl)cc2)NC(=O)N(CC(=O)N2CCN(S(=O)(=O)c3ccccc3)CC2)C1=O (stereo not given) | 0.36 | i | · | · | ·
COc1cccc2c1OCC/C2=N\NC(=O)COc1ccc(C)cc1 | 0.24 | i | · | · | ·
CC1CCCN(C(C(=O)Nc2ccc3c(c2)OCO3)c2ccccc2)C1 (stereo not given) | -5.7 | -5.7* | · | · | ·
COc1cc(NC(=O)c2cc(CC(C)C)on2)c(OC)cc1Cl | -7.8 | -7.8* | · | · | ·
O=C(O)c1ccc(NC(=S)NC(=O)c2cccc(COc3ccccc3)c2)cc1 | · | i | · | · | ·
Cc1ccc(C)c(NC(=O)c2sc(Cl)nc2-c2ccccc2)c1 | -8 | -8* | i | i | i
COCC(=O)N1CCC(Oc2ccc(C(=O)N(C)C(C)c3ccon3)cc2)CC1 (stereo not given) | 0.12 | i | · | · | ·
Cc1cc2ncc(-c3cccs3)nc2cc1C | 1.3 | i | · | · | ·
Clc1ccc(-n2cnnn2)cc1 | 0.78 | i | · | · | ·
